# TDP1 block: TDP1 (human) enzyme inhibition. Q9NUW8. recombinant TDP1, AlphaScreen DNA substrate cleavage. Potency, µM (doses to about 130 µM), for inactives: top-dose activity change, negative = inhibition, most hits filed as inhibitors. hit rate 0.28% among 350,000. AID 485290; further: potency means the concentration at half of the fitted maximal effect; on the % scale 0 is the no-effect control and ±100 the full control effect; nearly all actives have a fitted effect of over 40% in size
# Target sequence (Q9NUW8 whole entry, looked up): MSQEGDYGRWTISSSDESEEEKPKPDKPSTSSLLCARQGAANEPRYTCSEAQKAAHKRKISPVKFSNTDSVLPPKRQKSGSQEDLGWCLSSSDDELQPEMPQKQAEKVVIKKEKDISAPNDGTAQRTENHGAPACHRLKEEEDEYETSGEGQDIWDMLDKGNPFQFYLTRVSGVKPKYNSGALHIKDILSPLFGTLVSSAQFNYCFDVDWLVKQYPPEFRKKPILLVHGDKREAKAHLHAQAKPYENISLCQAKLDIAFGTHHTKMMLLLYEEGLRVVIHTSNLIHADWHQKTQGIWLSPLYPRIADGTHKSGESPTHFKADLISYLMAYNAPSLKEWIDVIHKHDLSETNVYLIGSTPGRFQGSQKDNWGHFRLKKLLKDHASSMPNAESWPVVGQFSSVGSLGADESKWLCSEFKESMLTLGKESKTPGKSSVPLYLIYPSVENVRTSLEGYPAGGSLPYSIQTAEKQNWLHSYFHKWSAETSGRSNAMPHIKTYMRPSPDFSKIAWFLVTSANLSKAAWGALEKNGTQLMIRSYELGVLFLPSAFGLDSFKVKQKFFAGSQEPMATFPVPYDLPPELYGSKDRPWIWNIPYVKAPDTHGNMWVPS
#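 Signal: AlphaScreen proximity between streptavidin donor and anti-FITC acceptor beads on intact substrate. Reaction: Tdp1 1 nM, substrate 15 nM final, 5 min RT after 15 min compound preincubation.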
# HepG2 tox: kills HepG2 cells in TGF-b inhibitor counter-screen. HepG2 CAGA-GFP viability, ATP luminescence, 18 h. Potency, µM (doses to about 46.1 µM), for inactives: at the highest dose activity change, negative = cytotoxicity, hits mostly cytotoxic. hit rate 0.76% among 410,000. AID 588856; further: potency means the concentration at half of the fitted maximal effect
#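 CellTiter-Glo luminescence gave cytotoxicity after 18 hours at 37 degrees C. The cells were HepG2 CAGA-GFP in 1% FBS DMEM, stimulated with 500 pg/mL TGF-beta after compound addition. %Activity was normalised to no-cell wells (complete cell-killing) and DMSO (no toxicity), and curves were fitted and classified.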
# TGFb inhibitor: inhibitors of TGF-b signaling; HepG2 CAGA-GFP TGF-b/SMAD3 reporter, GFP fluorescence, 18 h; TGF-beta stimulated, 500 pg/mL final; Potency, µM (highest dose often 46.1 µM), without a hit: at the highest dose activity, negative = inhibition, actives largely listed as inhibitors; hit rate 1.2% among 410,000; AID 588855; further: potency means the concentration at half of the fitted maximal effect; on the % scale 0 is the no-effect control and ±100 the full control effect; nearly all actives have a fitted effect of over 65% in size
#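 Inhibition of TGF-beta-driven CAGA-GFP reporter expression in HEPG2 cells is measured by cellular GFP fluorescence after 18 h stimulation with 500 pg/mL recombinant TGF-beta in 1% FBS medium at 37 degrees C.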
# TDP1 cell CPT: DT40-hTDP1 cell growth loss with CPT; chicken DT40 Tdp1-/-;hTDP1 cells + 20 nM CPT, ATP luminescence, 48 h; Potency, µM (doses to about 46.2 µM), for inactives: top-dose activity change, negative = growth inhibition, actives largely listed as inhibitors; hit rate 12% among 420,000; AID 686979; further: potency means the concentration at half of the fitted maximal effect; on the % scale 0 is the no-effect control and ±100 the full control effect; nearly all actives have a fitted effect of over 55% in size
#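 Cell growth measured by CellTiter-Glo luminescence after a minimum 48 h, 37 C compound exposure with 20 nM CPT in Tdp1-knockout DT40 cells stably expressing hTDP1, seeded 400/well; qHTS titration format.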
# DT40 TDP1 no CPT: qHTS for Inhibitors of human tyrosyl-DNA phosphodiesterase 1 (TDP1): qHTS in cells in absence of CPT. hit rate 15% among 420,000. DT40 Tdp1-/- hTDP1 cells, no CPT, ATP luminescence, 48 h. AID 686978, 2013. Potency, µM (titrated, usually from 46.2 µM), inactives show at the top dose activity change, negative = growth inhibition, most hits filed as inhibitors; further: potency means the concentration at half of the fitted maximal effect; on the % scale 0 is the no-effect control and ±100 the full control effect; nearly all actives have a fitted effect of over 55% in size
#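 Seeded 400 DT40-hTDP1 cells/well (vehicle DMSO, no 20 nM CPT); pinned compounds; ≥48 hr at 37 °C; CellTiter-Glo luminescence as viability measure.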
# IL1B secr inh: blocks inflammasome-driven IL-1 beta release | THP-1 LPS/ATP IL-1B secretion, AlphaLISA, 16 h; active compounds read low | activity change, % at 57.5 µM | hit rate 4.7% among 360,000 | AID 743279; in the data active means activity change below about -50%; inconclusive means mostly about -30% to -49%; further: on the % scale 0 is the no-effect control and ±100 the full control effect
#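 Secreted IL-1B measured by AlphaLISA bead assay after 16 h compound exposure of THP-1 cells; compounds (final up to 57.5 uM) added 1 h before LPS (250 ng/mL) and ATP (1.25 mM) stimulation; lower signal means less secretion.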
# * hit, by the source's call; ? = inconclusive; · = no result shown; ! = a repeat was not active; [ ] = dose if it differs, or a comment. An excerpt weighted towards active compounds, which were near 19% of everything screened. Unless noted, the call rests on the fitted dose curve; in most records, active means well fitted curve in the direction sought with a large enough effect; inconclusive means small, poorly fitted or top-dose-only effect, or another doubt; inactive means no such curve, though single readings can be large; an effect the other way counts as inactive or inconclusive.
SMILES,TDP1 block,HepG2 tox,TGFb inhibitor,TDP1 cell CPT,DT40 TDP1 no CPT,IL1B secr inh
COc1ccc(-c2nc(N)n(S(=O)(=O)c3ccc(C)cc3)n2)cc1,8%,2%,4%,?,?,0
CCOc1ccc(CNC(=O)CCC(=O)N2CC(C)Sc3ccccc32)cc1 (configuration not stated),3%,-23%,-7%,?,?,·
CCCCCCN(CCCCCC)C(=O)Cc1c(-c2ccc(F)cc2)[nH]c2ccccc12,9%[56.1 µM],-15%,-13%,9.4µM*!,13µM*,-12
Cc1ccc(NC(=O)CN2c3cccc4cccc(c34)S2(=O)=O)cc1,-5%,-25%,?,23µM*,?,-17
O=C(Nc1ccc2c(c1)CCC2)Nc1ccc2c(c1)OCO2,-3%,-1%,-7%,-10%,-8%,-24
CCCOc1ccc(Nc2nc(SC)ncc2C(=O)OCC)cc1,-2%,-1%,-3%,?,26µM*,·
COc1ccccc1CNC(=O)CC(C)C,8%,-2%,-4%,23µM*,?,7
COC(=O)[C@@]1(Cc2ccc(F)cc2)[C@H]2c3cc(C(=O)N4CCCC4)n(CCN4CNCC4=O)c3C[C@H]2CN1C(=O)c1ccccc1,9%,·,·,·,·,·
CC(=O)c1ccc(Nc2nc(C(N)Cc3ccc(Cl)cc3)cs2)cc1 (configuration not stated),·,-80%,?,18µM*,?,-54*
CCOC(=O)c1sc2ncn(CC(=O)Nc3cc(C)cc(C)c3)c(=O)c2c1C,3%,6%,-4%,3%,-11%,·
Cc1ccc(C(NC(=O)N2CCOCC2)C(Cl)Cl)cc1F (configuration not stated),1%,-9%,3%,?,6%,20
O=c1c(-c2ccccc2)nc2ccccc2n1C(c1ccccc1)c1nc2ccccc2[nH]1 (configuration not stated),·,·,·,-25%,-19%,-53*
COc1ccc(CC(C)CC(=O)Nc2ccc(OC)cc2)cc1 (configuration not stated),·,-7%,9%,1%,?,-8
CCn1cc(C2=NOC(C(=O)Nc3cccc(C(C)=O)c3)C2)c(C)n1 (configuration not stated),-5%,-12%,16%,16µM*,?,-2
Cc1ccc(-c2nn3c(C)nnc3s2)cc1NC(=O)CSc1ccc(Cl)cc1,3%,3%,16%,?,18µM*,23
COc1ccc(OC)c(C(=O)CCCCC(=O)c2cc(OC)ccc2OC)c1,·,-48%,-24%,?,18µM*,6
Cc1nc2nc(SCC(=O)NC3CCC(C)CC3)nn2c(C)c1Cc1ccccc1 (configuration not stated),8%,-14%,-12%,18µM*,?,·
Cc1ccccc1Nc1scc(-c2ccc(Cl)cc2)[n+]1-c1ccccc1C,5%,-26%,-26%,18µM*,23µM*,-15
O=C(OCC(=O)N1CCN(C(=O)c2ccco2)CC1)c1ccccc1OCc1ccc(Cl)cc1,0%,-16%,-10%,16µM*,23µM*,0
CCN(CC(=O)Nc1ccccc1C(F)(F)F)C(=O)C1=COCCO1,0%,0%,1%,-2%,2%,1
Cc1ccc2nc(-c3ccc(C)c(NC(=O)COc4ccc(Cl)cc4)c3)oc2c1,·,4%,19%,?,?,·
COc1ccccc1NC(=O)NNC(=O)c1ccc2c(c1)NC(=O)C(C)(C)O2,·,2%,1%,23µM*,?,20
c1ccc2c(c1)nc1n2CCS1,4%,-7%,-7%,-2%,4%,9
Cc1nc(-c2cccc(NC(=O)Nc3ccc([N+](=O)[O-])cc3)c2)no1,5%,-56%,?,5.2µM*,4.6µM*,·
CCOC(=O)N1CCC(NC(=O)c2ccc3c(c2)N(Cc2ccc(F)cc2)CCS3)CC1,3%,-7%,-7%,23µM*,23µM*,-8
SMILES,TDP1 block,HepG2 tox,TGFb inhibitor,TDP1 cell CPT,DT40 TDP1 no CPT,IL1B secr inh
COc1ccc(-c2nn(-c3ccccc3)cc2C(=O)Nc2ccccc2OC)cc1,·,-8%,-1%,16µM*,21µM*,·
COc1ccc2c(=O)c(OC)c(-c3ccccc3)oc2c1,6%[56.1 µM],·,·,?,7.3µM*,·
O=C(O)c1cccc(NC(=O)c2cn(-c3ccccc3)nc2-c2ccc([N+](=O)[O-])cc2)c1,-14%,-40%,-7%,-5%,18%,19
Cc1c(-c2nc(N)nc(Nc3ccccc3)n2)oc2ccccc12,6%,-17%,?,?,16µM*,?
Cc1cc(C(=O)Cn2nnc3ccccc3c2=O)c(C)n1Cc1cccs1,5%,-15%,-33%,29µM*,18µM*,-11
O=C(CSc1ccc(Cl)cc1)Nn1cnnc1,4%,-1%,-1%,18µM*,?,-5
Cc1nc(N2CCOCC2)c2nc(-c3ccccc3)n(CCN3CCCC3)c2n1,9%,·,·,·,·,·
CS(=O)(=O)Nc1cccc(C2=NN(C(=O)c3ccccc3)C(c3cccs3)C2)c1 (configuration not stated),·,-28%,-23%,21µM*,?,-29
Cc1nn2c(C)c(C(=O)NCc3cccc(Br)c3)cnc2c1-c1ccccc1,1%,-2%,0%,?,-20%,·
COCCn1c(SCC(=O)N(C(C)C)C(C)C)nnc1-c1cc2ccccc2cc1O,-6%,-19%,-12%,?,21µM*,15
O=c1[nH]c(CO)nc2c1oc1ccccc12,4%,-31%,1%,9%,1%,15
O=S(=O)(O)c1cc(O)c(N=Nc2ccc(O)cc2O)c2ccccc12,·,-13%,-8%,?,?,-26
COC(=O)CSc1ccccc1C(=O)OC,2%,-1%,19%,0%,-9%,0
COC(=O)C=C1CCC2C3CC(F)C4(O)CC(=O)CCC4(C)C3C(=O)CC12C (configuration not stated),·,4%,2%,-9%,?,1
C#CC(CC)(CC)NC(=O)NC1CCCCC1,-3%,4%,1%,-6%,2%,-14
COc1ccc(CCN=C(NS(=O)(=O)c2ccc(Cl)cc2)c2ccccc2)cc1,-1%,1%,3%,?,?,-66*
